# Bioassay records (PubChem BioAssay)
# Rows were chosen to be rich in hits. Some 10% of all compounds tested hit in one or more screens of this group.
# HEK293 tox: cytotoxic compounds in HEK 293 cells. HEK 293 viability, ATP luminescence (CellTiter-Glo), 48-72 h. Potency, µM (highest dose often 115 µM), for the others: at the highest dose activity change, negative = cytotoxicity, actives largely listed as inhibitors. 94,000 compounds, 6.6% hits; note: nearly all actives have a fitted effect of over 60% in size
#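 HEK 293 seeded at 250 cells/well receive compound via pintool. After 48 or 72 hr at 37 degree Celsius, 5% CO2 and 95% humidity, CellTiter-Glo is dispensed and luminescence read following 10 min at room temperature.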
# hNpr1 antagonist: antagonists of human natriuretic peptide receptor Npr1; P16066; HEK293 hNpr1 GloSensor cGMP, ANP-stimulated luminescence; Potency, µM (doses to about 46.3 µM), for the others: at the highest dose activity change, negative = inhibition, hits mostly inhibitors; 76,000 compounds, 1.6% hits; calls by dose curve; note: nearly all actives have a fitted effect of over 60% in size
#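 HEK293 cells stably expressing human Npr1 and cGMP GloSensor pGS-40F, loaded 2 h with 2% GloSensor reagent, given compound 30 min at room temperature. Luminescence read before and 20 min after 0.1 nM hNppA.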
# GPT2 inhibitor: blocks human glutamate pyruvate transaminase 2 | Recombinant GPT2, coupled pyruvate oxidase/HRP Amplex Red fluorescence | Potency, µM (top dose mostly 57.7 µM), inactives show top-dose activity change, negative = inhibition, most hits filed as inhibitors | 100,000 compounds, 0.25% hits | AID 1671188; note: nearly all actives have a fitted effect of over 60% in size
# Target sequence (Q8TD30 whole entry, looked up): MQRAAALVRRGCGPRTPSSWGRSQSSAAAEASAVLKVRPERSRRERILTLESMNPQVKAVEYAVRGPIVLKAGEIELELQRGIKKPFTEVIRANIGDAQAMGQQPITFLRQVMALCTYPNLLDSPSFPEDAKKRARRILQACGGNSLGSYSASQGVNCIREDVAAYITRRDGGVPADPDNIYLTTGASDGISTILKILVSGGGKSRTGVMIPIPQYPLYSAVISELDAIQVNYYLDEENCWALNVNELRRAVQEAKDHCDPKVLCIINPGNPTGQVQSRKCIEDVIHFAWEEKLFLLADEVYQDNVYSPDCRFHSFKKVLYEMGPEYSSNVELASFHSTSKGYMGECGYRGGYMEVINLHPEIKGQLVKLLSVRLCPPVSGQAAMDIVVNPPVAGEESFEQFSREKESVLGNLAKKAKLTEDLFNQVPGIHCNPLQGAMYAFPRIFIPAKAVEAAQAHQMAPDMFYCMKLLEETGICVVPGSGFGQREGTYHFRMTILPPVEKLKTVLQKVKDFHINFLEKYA
#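 Recombinant GPT2 (10ng/uL) with 250uM a-KG and 2mM L-alanine, 30 min at room temperature, in HEPES pH 7.5 buffer. Pyruvate detected by pyruvate oxidase/HRP/Amplex Red fluorescence after 30 min in the dark; AOA (50uM) as positive control.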
# Luciferase inh: blocks purified firefly luciferase enzyme activity; P08659; purified P. pyralis luciferase, luminescence, biochemical; Potency, µM (top dose mostly 115 µM), hits mostly inhibitors; 76,000 compounds, 2.5% hits; note: nearly all actives have a fitted effect of over 65% in size
#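 Purified P. pyralis luciferase (10nM final) in 50mM Tris acetate pH 7.5, 10mM Mg acetate, 0.01% Tween-20, 0.05% BSA with 10uM D-luciferin and 10uM ATP. Compounds titrated qHTS. Luminescence imaged on CCD.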
# NIH3T3 tox: kills NIH 3T3 cells. 94,000 compounds, 4.3% hits. NIH 3T3 viability, CellTiter-Glo ATP luminescence, 48-72 h. AID 1345082. Potency, µM (titrated, usually from 96.7 µM), without a hit: at the top dose activity change, negative = cytotoxicity, hits mostly inhibitors; note: nearly all actives have a fitted effect of over 55% in size
#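 Luminescent ATP readout (CellTiter-Glo, 10 min RT) after 48 or 72 hr compound exposure of NIH 3T3 cells seeded at 400 cells/well in 1536-well format; quantitative HTS.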
# * hit, by the source's call; i = inactive; ? = inconclusive; . = no result shown; ! = not active in a repeat; [ ] = dose if it differs, or a comment. Unless noted, calls come from the whole dose curve; as a rule, active = well fitted curve in the direction sought with a large enough effect; inconclusive = small, poorly fitted or top-dose-only effect, or another doubt; inactive = no such curve, though single readings can be large; an effect the other way counts as inactive or inconclusive. % is set by controls: 0 for no effect and ±100 for the full control effect; potency is the fitted concentration of half-maximal effect.
SMILES,HEK293 tox,hNpr1 antagonist,GPT2 inhibitor,Luciferase inh,NIH3T3 tox
COc1ccc(-c2cc(N3CCC(NC(=O)c4ccc5cc[nH]c5c4)CC3)n[nH]2)cc1,?,-28.7%,i,i,39.8µM*
O=C(COc1ccccc1)NC1CCCc2c1[nH]c1ccc(F)cc21 (centres undefined),?,-1.6%,-3.4%,i,-15.3%
CCOc1cc(C(=O)N2CCC(Cc3nc(-c4ccc(F)cc4)no3)CC2)cc(OCC)c1OCC,35.5µM*,?,-14.5%,i,31.6µM*
O=C(Cc1ccc(C(F)(F)F)cc1)NC1CCN(Cc2ccc(-c3ccsc3)cc2)C1 (centres undefined),35.5µM*,.,-4.4%,.,?
Cc1ccc(-n2nc(C)c([C@H]3C=C[C@@H](OC(=O)Nc4cccc(F)c4)C3)c2C)cc1Cl,?,-20.6%,?,i,?
O=C(c1cc(C2CC2)[nH]n1)N(Cc1ccc2c(c1)OCO2)C1CC1,?,-7.3%,i,28.2µM*,-32.7%
COc1ccc2[nH]c(C[C@@H]3C[C@@H](C(C)C)[C@H](CNC(C)=O)C=C3C)nc2n1,70.8µM*,-1.8%[70.6 µM],-0.5%[88.5 µM],i,?
c1cc(-c2noc([C@@H]3CCCN3Cc3ncc[nH]3)n2)cc(N2CCCC2)n1,100µM*,-27.3%[70.6 µM],i,i,?
Cc1noc2c(NC3CCN(C)CC3)cc(-c3ccccn3)nc12,112µM*,-1.0%[70.6 µM],i,i,?
COc1ccc(-c2cc(N3CCC(NC(=O)c4ccc(Cl)s4)CC3)n[nH]2)cc1,25.1µM*,-28.0%,1.9%,i,?
CC1=C[C@@H](CN2CCOCC2)[C@H](C(C)C)C[C@H]1Cc1nnc(-c2ccccc2F)o1,89.1µM*,-19.9%[70.6 µM],-6.5%[88.5 µM],i,?
COc1ccc(NC(=O)c2cn3cc(-c4cccc(OC)c4)sc3n2)cc1,?,.,i,.,?
Cc1ccc(NC(=O)N2CCC(CCN)CC2)cc1F,9.8%,3.5%,-8.8%,i,i
COc1ccc(NC(=O)c2cc3n(n2)CC(c2ccc4c(c2)OCO4)OC3)c(OC)c1 (centres undefined),?,-4.6%,i,i,?
Cc1cc(C(=O)N2CCC(c3nc(C4CCOCC4)no3)CC2)n(C)n1,-27.2%,-1.6%,i,i,-20.7%
O=C(c1cc(-c2ccccc2)n[nH]1)N1CCc2c(nc(-c3ccccc3)[nH]c2=O)C1,?,-5.0%,-2.7%,?,?
CC#CCn1cc2c3c(cccc31)[C@H](CC(C)C)N[C@H](C(=O)N1CCN(CCOC)CC1)C2,?,1.6%,-6.5%,i,?
O=C(Cc1cccc(F)c1)N1CCC2(CC1)CC(N(Cc1ccccc1)C1CC1)CCO2 (centres undefined),?,3.5%,i,i,?
O=C(Nc1ccc(Br)c(F)c1)c1cnc(-c2ccccc2)nc1-c1ccncc1,31.6µM*,?,-16.4%,i,25.1µM*
Nc1nc(C2CC(O)C2)cc(N2CCC(O)(Cn3ccnc3)CC2)n1 (centres undefined),i,-7.1%,-11.6%,i,i
COCCN1Cc2ccc(NCc3ccccc3)nc2C(C)(C(=O)Nc2ccccc2)C1 (centres undefined),50.1µM*,-14.0%[70.6 µM],-9.7%[88.5 µM],i,?
COc1ccc(N2CC3(COCC2=O)CN(c2ccc(C(F)(F)F)cn2)C3)cn1,-19.9%[172 µM],0.8%[70.6 µM],-10.4%[88.5 µM],i,39.8µM*
CN(C)c1ccc(CN2CCNc3cc(Nc4cccnc4)ncc3C2)cc1,?,-8.9%[70.6 µM],i,63.1µM*,?
COc1cccc(-c2cc(C3CCN(C(=O)Nc4cc(C)ccc4C)CC3)[nH]n2)c1,?,-15.2%,i,i,?
O=C(NCC(=O)N1CCC(c2ccccc2)CC1)c1cccc(-c2ccsc2)c1,35.5µM*,.,-5.1%,.,?
SMILES,HEK293 tox,hNpr1 antagonist,GPT2 inhibitor,Luciferase inh,NIH3T3 tox
c1cncc(CN2CCC[C@H]2c2nc(-c3ccnc(N4CCCC4)c3)no2)c1,?,-1.7%[70.6 µM],-11.5%[88.5 µM],i,?
Cc1ccc2cc(CCC(=O)NCc3ccco3)c(=O)[nH]c2c1,-4.2%,-7.4%,i,i,-3.8%
COc1ccc(C(=O)N2CCCC(n3cc(-c4nc(-c5ccccc5)no4)nn3)C2)cc1F (centres undefined),20µM*,?,i,?,?
COc1cccc(CCC(=O)N2C[C@@H](CO)[C@H](c3ccncc3)C2)c1,0.0%,2.8%,3.8%,i,-8.5%
CCCCCNC(=O)C1CCCN(Cc2cccc(-c3ccsc3)c2)C1 (centres undefined),31.6µM*,.,.,.,35.5µM*
COc1ccc(Nc2ccnc(N3CCC(C(=O)N4CCCCC4)CC3)n2)cc1,?,.,1.6%,.,?
O=C(c1ccccc1Cl)N1CCC(C(=O)N2CCC(N3Cc4ccccc4C3=O)CC2)CC1,?,.,2.7%,.,-14.8%
COc1ccc(NC(=O)C2(C)CN(C)Cc3ccc(NCc4ccccc4)nc32)cc1 (centres undefined),?,-17.0%[70.6 µM],0.6%[88.5 µM],i,44.7µM*
O=C(N[C@H]1CCN2C(=O)c3cc(-c4ccsc4)ccc3NC(=O)[C@H]12)c1cccc(F)c1,-12.4%,-9.7%,?,i,-19.1%
c1ccc([C@@H]2CN(Cc3ccncc3)C[C@H]2COc2ccncc2)nc1,-32.8%,-0.4%,-23.6%,i,-16.3%
c1csc(-c2nc3ccncc3[nH]2)c1,?,11.0%[70.6 µM],2.4%[88.5 µM],?,100µM*!
Cc1nn2c(c1-c1ccccc1[S+](C)(=O)[O-])N(Cc1ccccc1F)CCC2,?,-7.8%[70.6 µM],i,i,31.6µM*
CC1=C[C@@H](CNC(=O)Cn2cnnn2)[C@H](C(C)C)C[C@H]1Cc1nc2ccccc2[nH]1,?,-26.5%[70.6 µM],-9.6%[88.5 µM],i,-23.2%[138 µM]
Cc1ccc(C2Cn3nnc(C(=O)N4CCC(C(=O)NCc5cccc(C)c5)CC4)c3CO2)cc1 (centres undefined),2.8%,-0.8%,i,?,i
O=C(c1ccc(F)cc1F)N1CCN(c2cc(-c3ccccc3)[nH]n2)CC1,?,-1.6%,-4.8%,i,-26.6%
COc1ccc(-c2cccc(C(=O)N3CCOCC3)c2)nn1,-7.4%[172 µM],.,.,.,-15.8%[138 µM]
Cc1cccc(C(=O)N2CCC3(CC2)CC(Cc2ccc(F)cc2)CCO3)c1 (centres undefined),44.7µM*,-15.7%,-7.6%,i,?
Cc1ccc(NS(=O)(=O)c2ccccc2)c(=O)n1CC(=O)N1CCCCC1,-21.1%,2.4%,3.8%,i,-8.8%
